# In the library only some 21% were active in any assay of this set; here they are far more common.
# Cycloheximide cs = affects cycloheximide protein synthesis inhibition readout, counter-screen. cell reporter, cycloheximide protein synthesis inhibition counterscreen. max response, %. 300,000 tested, 12% active; in the data active means max response mostly above about 13%, no sharp cut-off; inactive means mostly below about 14%; further: read at 38.3 µM for the half of the compounds with a filed dose; 0% is about no effect
# Pf growth 48h = inhibits P. falciparum growth in the first generation, 48 h; P. falciparum luciferase growth in erythrocytes, 48 h; Potency, µM (titrated, usually from 28.7 µM), for the others: at the highest dose activity change, negative = inhibition, most hits filed as inhibitors; 310,000 tested, 5.9% active; AID 504832; active means well fitted inhibition curve with a large enough effect; inconclusive means small, poorly fitted or top-dose-only effect, or another doubt; inactive means no such curve, though single readings can be large or run the other way; further: potency means the concentration at half of the fitted maximal effect; on the % scale 0 is the no-effect control and ±100 the full control effect
#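 A one-generation exposure of luciferase-tagged malaria parasites in RPMI 1640/Albumax erythrocyte culture, 37 C and 5% CO2. Inhibition is inferred from decreased luminescence after adding detection reagent.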
# SARS PLP yeast = inhibitors of SARS-CoV papain-like protease in yeast; S. cerevisiae expressing SARS-CoV PLpro, growth rescue; Potency, µM (doses to about 32.9 µM), for the others: top-dose activity, positive = growth rescue, usual class: activators; 330,000 tested, 0.19% active; AID 485353; further: potency means the concentration at half of the fitted maximal effect; 0% is about no effect; nearly all actives have a fitted effect of over 55% in size
# NS1 inh = influenza NS1 inhibition. Potency, µM (highest dose often 46.1 µM), for the others: at the top dose activity, positive = more growth. 270,000 tested, 0.4% active. AID 2326; further: potency means the concentration at half of the fitted maximal effect; actives are rising curves; nearly all actives have a fitted effect of over 50% in size
#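 S. cerevisiae expressing influenza A NS1, grown in glucose, washed, then diluted 1:100 into pH 6.0 -URA galactose medium with 23 nl compound. Growth recovery read as OD600; NS1-free strain serves as control.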
# Shiga toxin inh = inhibitors of Shiga toxin in Vero cells | Vero cells, Shiga toxin protein synthesis inhibition reporter | inhibition, % at 38.7 µM | 290,000 tested, 9.2% active; in the data active means inhibition mostly above about 28%, no sharp cut-off; inactive means mostly below about 43%; further: 0% is about no effect
# Pf growth 96h = P. falciparum growth inhibition at 96 hours. Potency, µM (top dose mostly 28.7 µM), without a hit: at the highest dose activity change, negative = inhibition, actives largely listed as inhibitors. AID 504834. 320,000 tested, 6.9% active. P. falciparum luciferase reporter growth, 96 h; active means well fitted inhibition curve with a large enough effect; inconclusive means small, poorly fitted or top-dose-only effect, or another doubt; inactive means no such curve, though single readings can be large or run the other way; further: potency means the concentration at half of the fitted maximal effect; on the % scale 0 is the no-effect control and ±100 the full control effect
#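 Erythrocytes infected with luciferase-expressing P. falciparum were dispensed at 2% hematocrit and 0.05% parasitemia (final), then incubated with compounds 96 hours at 37 C in 5% CO2. Luminescence after detection reagent addition reported growth.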
# * marks the source's active call; other numbers are inactive results; i = inactive; ? = inconclusive; . = no result shown; [ ] = dose if it differs, or a comment. Unless noted, the call rests on the fitted dose curve.
SMILES,Cycloheximide cs,Pf growth 48h,SARS PLP yeast,NS1 inh,Shiga toxin inh,Pf growth 96h
COc1ccc2c(C=O)c[nH]c2c1,-2,3%,-8%,0%,-7,8.3µM*
C/C=C(\C)C(=O)NNC(=O)c1sc(-c2ccccc2)nc1C,-3,110%,0%,-3%,-6,0%
COc1ccc(N=C2SC(CC(=O)Nc3ccccc3)C(=O)N2Cc2ccccn2)cc1 (stereo not drawn),21,?,-3%,.,14,?
O=C(Nc1cc([N+](=O)[O-])ccc1Cl)C(Sc1ccccc1)c1ccccc1 (stereo not drawn),-2,-6%,-8%,9%,-3,7%
Cc1ccc2c(Cl)cc(Cl)c(OCC(=O)Nc3cc(S(=O)(=O)N(C)C)ccc3C)c2n1,-1,?,-5%,?,2,12µM*
CCCNc1c(NS(=O)(=O)c2cccs2)c(=O)oc2ccccc12,-2,12%,0%,1%,1,3%
COc1cccc2sc3ccc(C#CC4(O)CCCCC4)cc3c(=O)c12,39*,39%,-28%,-87%,43*,?
CCOc1ccc2[nH]cc(-c3csc(N)n3)c2c1,9,12µM*,1%,8%,-2,?
Cc1ccc2c(c1)C1CN(C)CCC1N2C(=O)Nc1ccc(Cl)cc1 (stereo not drawn),10,10µM*,-8%,-22%,53,10µM*
Cc1cc(NC(=O)CCC(=O)N(c2ccc(F)cc2)C(C(=O)NC2CCCC2)c2cccnc2)no1 (stereo not drawn),-4,?,1%,8%,2,-27%
Cc1nc(-c2cccnc2)sc1C(=O)Nc1cccc(C(F)(F)F)c1,-1,?,-14%,1%,-15,12µM*
COC(=O)c1ccccc1NC(=O)N1CCN(Cc2ccco2)CC1,6,56%,-2%,.,14,-48%[1.15 µM]
COC(=O)c1c(-c2ccccc2OC)sc2ccccc12,.,?,4%,.,.,?
CCN(CC)C(=O)N[C@@H]1C[C@@H]2c3cccc4[nH]cc(c34)C[C@H]2N(C)C1,.,?,.,?,.,9%
Cc1ccc2c(c1)C1CN(C)CCC1N2C(=O)Cc1cccs1 (stereo not drawn),-3,?,0%,-6%,-5,0.93µM*
Cc1ccc2nsnc2c1S(=O)(=O)NCCc1c(C)[nH]c2ccc(F)cc12,-3,.,-6%,2%,-10,?
O=C(/C=C/NNC(=O)c1ccccc1)c1ccc(Br)cc1,47*,.,-15%,-104%,71*,183%
COc1ccc(N=C2SC(CC(=O)Nc3ccccc3)C(=O)N2CCc2ccccn2)cc1 (stereo not drawn),18,?,1%,-4%,17,15µM*
CCN(Cc1ccncc1)Cc1nc(Cc2ccccc2Cl)no1,0,10µM*,-4%,-31%,-14,?
C/C(=N\O)c1sc(-c2ccccc2)nc1C,46*,478%,-7%,.,98*,i
COc1cccc2sc3ccc(C#Cc4ccc(N)cc4)cc3c(=O)c12,41*,71%,-1%,-13%,57*,152%
CCn1c(=S)sc2c(=O)[nH]c(SCC(=O)Nc3cc(OC)ccc3OC)nc21,0,-5%,2%,11%,16,-29%
CCNC(=O)O/N=C(\C)c1sc(-c2ccccc2)nc1C,39*,17%,-2%,0%,61*,?
COC(=O)Cn1cc(/C=C/c2cc[n+](C)cc2)c2ccccc21,0,?,-3%,-14%,-4,-3%
COc1ccc(N=CC2=C(O)c3ccccc3C2=O)c(OC)c1,26*,196%,-2%,-35%,48,?
SMILES,Cycloheximide cs,Pf growth 48h,SARS PLP yeast,NS1 inh,Shiga toxin inh,Pf growth 96h
CC(=O)c1sc(-c2ccc(Cl)cc2)nc1C,26*,41%,0%,-5%,53*,111%
COc1ccc(N=C2SC(CC(=O)Nc3cccc(Cl)c3)C(=O)N2Cc2ccco2)cc1 (stereo not drawn),37*,?,-25%,-29%,16*,?
Cc1nc(-c2ccc(Cl)cc2)sc1C(=O)NNC(=O)C(C)C,8,21%,-2%,-4%,-10,38%
Cc1cc(NC(=O)CSCC(=O)N(c2cccc(Cl)c2)C(C(=O)NC2CCCCC2)c2ccc(O)c(O)c2)no1 (stereo not drawn),1,?,-18%,5%,13,9.3µM*
COc1ccc2c(/C=C/c3cc[n+](C)cc3)c[nH]c2c1,-2,1.2µM*,1%,-3%,5,0.52µM*
CNC(=O)c1sc(-c2ccc(Cl)cc2)nc1C,53*,114%,.,-20%,112*,159%
CCOC(CNC(=O)Cc1c(C)nc2c(-c3ccccc3)c(C)nn2c1C)OCC,-1,41%,4%,.,4,?
Cc1ccsc1/C=N/NC(=O)Cn1cnc2ccccc21,6,-11%,17%,3%,13,?
CC(=O)[C@]1(O)CCC2C3C=C(Cl)C4=CC(=O)C5CC5[C@@]4(C)C3CC[C@]21C (stereo partly drawn),.,-6%,.,.,.,?
CCN(CC)C(=O)CC(c1ccc(N(C)C)cc1)c1c(O)cc(OC)cc1OC (stereo not drawn),-1,?,0%,-21%,-2,?
Cc1ccc(C(=O)Nc2ccc3c(c2)OCO3)cc1NC(=O)c1ccco1,27*,-5%,0%,.,74*,3%
O=[N+]([O-])c1ccc(-c2[se]c3ccccc3c2I)cc1,33,.,.,.,i,.
COc1ccc(N=C(C)c2c(O)n(C)c(=O)n(C)c2=O)c(OC)c1,5,?,-3%,-22%,-9,.
COc1ccc(NS(=O)(=O)c2csc(C(=O)N3CCCC3)c2)c(OC)c1,-4,?,10%,-6%,19,23%
O=C(O)/C=C/C(=O)NNC(=O)c1ccc(Br)cc1,9,12%,2%,0%,11,-12%
O=Cc1c[nH]c2ccccc12,8,.,.,.,-5,.
CN(C)C1C(=O)C(C(N)=O)=C(O)C2(O)C(=O)C3=C(O)c4c(O)cccc4C(C)(O)C3CC12 (stereo not drawn),-3,?,6%,4%,-7,0.93µM*
COc1cccc2sc3cc(NCCCN4CCOCC4)ccc3c(=O)c12,.,.,2%,.,.,.
COc1ccccc1NS(=O)(=O)c1cccc(C(=O)NC2CCN(Cc3ccccc3)CC2)c1,.,10µM*,6%,.,.,3.7µM*
Cc1[nH]cnc1C(=O)N/N=C/c1c(Cl)cccc1Cl,36*,45%,-4%,2%,46,23%
CCCn1c(SCC(=O)NCCc2ccccc2)nnc1-c1ccco1,-3,-19%,20%,-2%,15,?

# Assay outcomes: PubChem BioAssay, National Center for Advancing Translational Sciences (NCATS)
